Measured values taken from PubChem BioAssay (EPA / NIEHS).
Activity calls are given as the source filed them. How the source made its calls: active means hit-call score of the fitted dose curve at least 0.9, where 1 is the maximum; inactive means score below 0.9.

System: not listed separately
Assay: ATG_Ets_CIS: Attagene CIS-FACTORIAL HepG2 Assay for human Erythroblast Transformation Specific (ETS) (AID 2282941)
Conditions: HepG2 ETS cis-reporter transcription, actives raise or lower the signal
In short: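 Human HepG2 hepatoma cells were transiently transfected with promoter-driven reporter constructs and treated for 24 hours. Reporter transcripts were quantified by RT-PCR with fluorescent primer extension; bidirectional curve fitting used DMSO as reference.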
In the case of `O=S1(=O)OC(c2cc(Br)c(O)c(Br)c2)(c2cc(Br)c(O)c(Br)c2)c2ccccc21`, the outcome is reported as “inactive”.
For `Cc1cc(Cl)ccc1OCCCC(=O)O`, the outcome was “inactive”.
With `C#C[C@]1(O)CC[C@H]2[C@@H]3CCC4=CC(=O)CC[C@]4(C)[C@H]3CC[C@@]21C` the outcome was “inactive”.
With `C[C@@H]1O[C@@H](O[C@H]2C[C@@H](O)[C@]3(CO)[C@H]4[C@H](O)C[C@]5(C)[C@@H](C6=CC(=O)OC6)CC[C@]5(O)[C@@H]4CC[C@]3(O)C2)[C@H](O)[C@H](O)[C@H]1O` the AC50 was 0.221 µM (active).
For `C[N+](C)(C)Cc1ccccc1`, the outcome was “inactive”.
For `COP(=S)(OC)Oc1cc(Cl)c(I)cc1Cl`, the AC50 was 39.9 µM (active).
For `O=c1oc2ccccc2c(O)c1C(CC(O)c1ccc(-c2ccc(Br)cc2)cc1)c1ccccc1` (stereo not drawn), the outcome was “inactive”.
With `CN(N=O)C(N)=O` the outcome was “inactive”.
For `O=S(=O)(F)C(F)(F)C(F)(F)C(F)(F)C(F)(F)F`, the outcome was “inactive”.
With `OCC(c1ccc(Cl)cc1)c1ccc(Cl)cc1` the outcome was “inactive”.
In the case of `CCCCC(CC)C(=O)Cl` (stereo not drawn), the outcome is reported as “inactive”.
In the case of `C=CC(F)(C(F)(F)F)C(F)(F)C(F)(F)F` (stereo not drawn), the outcome is reported as “inactive”.
In the case of `CN(C)CCN(C)C`, the outcome is reported as “inactive”.
In the case of `CCCCS(=O)(=O)Cl`, the outcome is reported as “inactive”.
In the case of `Fc1cccc(Cl)c1CCl`, the outcome is reported as “inactive”.
For `Nc1ncn[nH]1`, the outcome was “inactive”.
For `CCCCOC(C)=O`, the outcome was “inactive”.
With `CC(=O)C(F)(F)C(F)(F)F` the outcome was “inactive”.
For `C#CCOC(=O)/C=C(C)/C=C/CC(C)CCCC(C)C` (stereo not drawn), the outcome was “inactive”.
With `OC(Cc1ccccc1Cl)(Cn1cncn1)C1(Cl)CC1` (stereo not drawn) the outcome was “inactive”.
In the case of `Cc1cc(C(F)(C(F)(F)F)C(F)(F)F)ccc1NC(=O)c1cccc(I)c1C(=O)NC(C)(C)CS(C)(=O)=O`, the outcome is reported as “inactive”.
For `CCOc1ccc(N)cc1`, the outcome was “inactive”.
In the case of `O=C(NC(=O)c1c(F)cccc1F)Nc1cc(Cl)c(Oc2ncc(C(F)(F)F)cc2Cl)c(Cl)c1`, the outcome is reported as “inactive”.
For `CN(N=O)c1ccc([N+](=O)[O-])cc1`, the outcome was “inactive”.
With `CCOC(=O)C(SP(=S)(OC)OC)c1ccccc1` (stereo not drawn) the outcome was “inactive”.
In the case of `COC(F)(C(F)(F)C(F)(F)F)C(F)(C(F)(F)F)C(F)(F)F` (stereo not drawn), the outcome is reported as “inactive”.
In the case of `OC(Cc1ccccc1Cl)(Cn1[nH]cnc1=S)C1(Cl)CC1` (stereo not drawn), the outcome is reported as “inactive”.
With `CC(F)(F)CC(F)(F)F` the outcome was “inactive”.
In the case of `O=C/C(Cl)=C(/Cl)C(=O)O`, the outcome is reported as “inactive”.
In the case of `COc1nn(C(=O)NS(=O)(=O)c2ccccc2OC(F)(F)F)c(=O)n1C`, the outcome is reported as “inactive”.
For `Cc1ccc(CCl)cc1`, the outcome was “inactive”.
For `Cl[C@H]1OCCO[C@@H]1Cl`, the outcome was “inactive”.
For `NC(=O)CCl`, the outcome was “inactive”.
In the case of `CC(C)[C@@H](Nc1ccc(C(F)(F)F)cc1Cl)C(=O)OC(C#N)c1cccc(Oc2ccccc2)c1` (stereo partly drawn), the outcome is reported as “inactive”.
For `Cc1cc(C(C)(C)c2ccc(O)c(C)c2)ccc1O`, the AC50 was 20.2 µM (active).
In the case of `CC1(C)[C@H](C(=O)O[C@H](C#N)c2cccc(Oc3ccccc3)c2)[C@@H]1/C=C(\Cl)C(F)(F)F`, the outcome is reported as “inactive”.
In the case of `ClCCCCl`, the outcome is reported as “inactive”.
In the case of `Cc1ccccc1OP(=O)(Oc1ccccc1)Oc1ccccc1`, the outcome is reported as “inactive”.
In the case of `CCN(N=O)C(N)=O`, the outcome is reported as “inactive”.

Molecular target: Hepatocyte nuclear factor 3-beta (Homo sapiens) (UniProt Q9Y261)
Sequence (Q9Y261 whole entry, looked up): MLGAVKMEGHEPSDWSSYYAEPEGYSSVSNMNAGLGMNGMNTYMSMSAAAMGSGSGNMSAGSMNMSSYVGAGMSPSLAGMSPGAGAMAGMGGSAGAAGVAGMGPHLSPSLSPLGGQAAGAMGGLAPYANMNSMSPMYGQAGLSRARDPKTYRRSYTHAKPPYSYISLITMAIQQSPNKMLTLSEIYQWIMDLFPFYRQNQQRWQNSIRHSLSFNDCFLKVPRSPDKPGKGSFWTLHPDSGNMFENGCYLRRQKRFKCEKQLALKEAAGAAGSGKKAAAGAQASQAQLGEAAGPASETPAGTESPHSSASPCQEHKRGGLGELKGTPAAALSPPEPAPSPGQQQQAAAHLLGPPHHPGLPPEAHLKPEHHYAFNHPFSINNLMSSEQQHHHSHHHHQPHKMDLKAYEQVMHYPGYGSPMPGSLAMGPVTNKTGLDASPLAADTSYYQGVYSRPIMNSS
Assay: ATG_FoxA2_CIS: Attagene CIS-FACTORIAL HepG2 Assay for human Forkhead box A2 (FOXA2) (AID 2282942)
Conditions: HepG2 cis-reporter transcription factor activity, 24 h; actives raise or lower the signal
In short: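 24 h dosing of HepG2 bearing cis-reporter constructs; mRNA readout by RT-PCR/CE fluorescence; bidirectional fit, DMSO baseline.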
In the case of `O=S1(=O)OC(c2cc(Br)c(O)c(Br)c2)(c2cc(Br)c(O)c(Br)c2)c2ccccc21`, the outcome is reported as “inactive”.
For `Cc1cc(Cl)ccc1OCCCC(=O)O`, the outcome was “inactive”.
With `C#C[C@]1(O)CC[C@H]2[C@@H]3CCC4=CC(=O)CC[C@]4(C)[C@H]3CC[C@@]21C` the outcome was “inactive”.
In the case of `C[C@@H]1O[C@@H](O[C@H]2C[C@@H](O)[C@]3(CO)[C@H]4[C@H](O)C[C@]5(C)[C@@H](C6=CC(=O)OC6)CC[C@]5(O)[C@@H]4CC[C@]3(O)C2)[C@H](O)[C@H](O)[C@H]1O`, the outcome is reported as “inactive”.
With `C[N+](C)(C)Cc1ccccc1` the outcome was “inactive”.
In the case of `COP(=S)(OC)Oc1cc(Cl)c(I)cc1Cl`, the outcome is reported as “inactive”.
In the case of `O=c1oc2ccccc2c(O)c1C(CC(O)c1ccc(-c2ccc(Br)cc2)cc1)c1ccccc1` (stereo not drawn), the outcome is reported as “inactive”.
With `CN(N=O)C(N)=O` the outcome was “inactive”.
With `O=S(=O)(F)C(F)(F)C(F)(F)C(F)(F)C(F)(F)F` the outcome was “inactive”.
For `OCC(c1ccc(Cl)cc1)c1ccc(Cl)cc1`, the outcome was “inactive”.
For `CCCCC(CC)C(=O)Cl` (stereo not drawn), the outcome was “inactive”.
With `C=CC(F)(C(F)(F)F)C(F)(F)C(F)(F)F` (stereo not drawn) the outcome was “inactive”.
For `CN(C)CCN(C)C`, the outcome was “inactive”.
For `CCCCS(=O)(=O)Cl`, the outcome was “inactive”.
In the case of `Fc1cccc(Cl)c1CCl`, the outcome is reported as “inactive”.
In the case of `Nc1ncn[nH]1`, the outcome is reported as “inactive”.
For `CCCCOC(C)=O`, the outcome was “inactive”.
For `CC(=O)C(F)(F)C(F)(F)F`, the outcome was “inactive”.
In the case of `C#CCOC(=O)/C=C(C)/C=C/CC(C)CCCC(C)C` (stereo not drawn), the outcome is reported as “inactive”.
In the case of `OC(Cc1ccccc1Cl)(Cn1cncn1)C1(Cl)CC1` (stereo not drawn), the outcome is reported as “inactive”.
With `Cc1cc(C(F)(C(F)(F)F)C(F)(F)F)ccc1NC(=O)c1cccc(I)c1C(=O)NC(C)(C)CS(C)(=O)=O` the outcome was “inactive”.
With `CCOc1ccc(N)cc1` the outcome was “inactive”.
For `O=C(NC(=O)c1c(F)cccc1F)Nc1cc(Cl)c(Oc2ncc(C(F)(F)F)cc2Cl)c(Cl)c1`, the outcome was “inactive”.
For `CN(N=O)c1ccc([N+](=O)[O-])cc1`, the outcome was “inactive”.
With `CCOC(=O)C(SP(=S)(OC)OC)c1ccccc1` (stereo not drawn) the outcome was “inactive”.
In the case of `COC(F)(C(F)(F)C(F)(F)F)C(F)(C(F)(F)F)C(F)(F)F` (stereo not drawn), the outcome is reported as “inactive”.
In the case of `OC(Cc1ccccc1Cl)(Cn1[nH]cnc1=S)C1(Cl)CC1` (stereo not drawn), the outcome is reported as “inactive”.
With `CC(F)(F)CC(F)(F)F` the outcome was “inactive”.
In the case of `O=C/C(Cl)=C(/Cl)C(=O)O`, the outcome is reported as “inactive”.
In the case of `COc1nn(C(=O)NS(=O)(=O)c2ccccc2OC(F)(F)F)c(=O)n1C`, the outcome is reported as “inactive”.
With `Cc1ccc(CCl)cc1` the outcome was “inactive”.
For `Cl[C@H]1OCCO[C@@H]1Cl`, the outcome was “inactive”.
In the case of `NC(=O)CCl`, the outcome is reported as “inactive”.
With `CC(C)[C@@H](Nc1ccc(C(F)(F)F)cc1Cl)C(=O)OC(C#N)c1cccc(Oc2ccccc2)c1` (stereo partly drawn) the outcome was “inactive”.
For `Cc1cc(C(C)(C)c2ccc(O)c(C)c2)ccc1O`, the outcome was “inactive”.
For `CC1(C)[C@H](C(=O)O[C@H](C#N)c2cccc(Oc3ccccc3)c2)[C@@H]1/C=C(\Cl)C(F)(F)F`, the outcome was “inactive”.
For `ClCCCCl`, the outcome was “inactive”.
For `Cc1ccccc1OP(=O)(Oc1ccccc1)Oc1ccccc1`, the outcome was “inactive”.
In the case of `CCN(N=O)C(N)=O`, the outcome is reported as “inactive”.
